In the library only some 2.4% were active in any assay of this set; here they are far more common.
CHRM1 antagonist: blocks human M1 muscarinic receptor | P11229 | CHO-K1 hM1, Fluo-8 calcium fluorescence, ACh EC80 antagonist | inhibition, % at 3 µM | 360,000 tested, 1.3% active;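 active means percent inhibition above its own plate's cutoff, namely the mean of that plate's compound wells plus 3 SD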;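 further: peak over basal fluorescence ratio during 140 s after agonist addition; 0% = ACh EC80 plus DMSO and 100% = DMSO alone without agonist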
Target sequence (P11229 whole entry, looked up): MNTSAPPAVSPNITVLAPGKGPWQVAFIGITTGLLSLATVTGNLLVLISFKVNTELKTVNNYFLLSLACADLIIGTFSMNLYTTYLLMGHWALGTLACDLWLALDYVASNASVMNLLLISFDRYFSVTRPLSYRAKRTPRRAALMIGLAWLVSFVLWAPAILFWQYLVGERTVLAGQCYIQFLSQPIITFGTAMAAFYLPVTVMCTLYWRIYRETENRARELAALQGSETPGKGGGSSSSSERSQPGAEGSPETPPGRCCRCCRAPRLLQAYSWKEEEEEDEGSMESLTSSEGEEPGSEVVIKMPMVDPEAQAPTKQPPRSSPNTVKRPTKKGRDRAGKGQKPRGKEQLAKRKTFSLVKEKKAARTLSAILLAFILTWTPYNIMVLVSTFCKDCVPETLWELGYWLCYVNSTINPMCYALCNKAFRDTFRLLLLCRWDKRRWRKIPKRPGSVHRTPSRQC
M1 ag: human M1 muscarinic receptor agonism; activation, % at 3 µM; 360,000 tested, 0.33% active; P11229; AID 588814; CHO-K1 hM1, Fluo-8 calcium fluorescence, agonist mode; 0% DMSO, 100% acetylcholine EC100;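 active means activation above the run's mean compound activation plus 3 SD, cut at about 16% in these data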;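 further: peak over basal fluorescence ratio within a 140 s kinetic read after compound addition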
M1 PAM: human CHRM1 positive allosteric modulation | activation, % at 3 µM | CHO-K1 hM1, Fluo-8 calcium fluorescence, ACh EC20; 0% = ACh EC20, 100% = maximal ACh | 360,000 tested, 0.088% active | P11229; in the data active means activation above about 19%, passing the limit was not always enough
CHO-K1 Ca ag: nonselective activator or artifact in parental CHO-K1 cells | Fluo-8 calcium fluorescence; scaled to maximal ATP response, vehicle zero | 360,000 tested, 0.48% active | AID 602248 | activation, % at 3 µM; in the data active means activation above about 15%;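 further: untransfected CHO-K1 host cells lacking M1 receptor as counterscreen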
CHO-K1 Ca PAM: nonselective activator or artifact in parental CHO-K1 calcium assay. ATP EC20, Fluo-8 calcium fluorescence; 0% at ATP EC20, 100% at ATP max. activation, % at 3 µM. 360,000 tested, 0.02% active. AID 602247;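 active means activation above the run cutoff, the mean activation of all test compounds plus 3 SD, cut at about 40% in these data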;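 further: peak over basal fluorescence ratio in a 140 s read after ATP addition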
CHO-K1 Ca antag: counter-screen for M1 antagonists: effect in parental CHO-K1 cells; ATP-induced calcium, Fluo-8 fluorescence; inhibition, % at 3 µM; 360,000 tested, 0.6% active; AID 602250;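 active means inhibition above a per-plate cutoff, the plate's mean sample inhibition plus 3 SD, cut at about 24% in these data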;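 further: 0% = DMSO plus EC80 ATP and 100% = DMSO alone without ATP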
The depositor's hits bear a star.

SMILES	CHRM1 antagonist	M1 ag	M1 PAM	CHO-K1 Ca ag	CHO-K1 Ca PAM	CHO-K1 Ca antag
CN1CCN(C(=O)/C(=C\c2ccccc2)c2ccccc2)CC1	98.7*	-6.2	-25.6	0.2	5.6	5.0
COC(=O)c1ccccc1S(=O)(=O)N1CCC(C(=O)OCc2ccc([N+](=O)[O-])cc2)CC1	6.5	0.7	-9.6	5.0	-10.0	1.2
OCCC1CN(CC(c2ccccc2)c2ccccc2)CCN1C1CCCC1 (stereo not drawn)	26.8*	-14.4	-32.2	0.2	3.5	7.9
Cc1cc2c(c(=O)n1Cc1ccco1)C(c1cccnc1)C(C#N)=C(N)O2 (stereo not drawn)	-3.1	0.3	14.8	-0.2	-8.4	26.3*
Cc1noc(C)c1NC(=O)N(C)C[C@@H]1Oc2ccc(NC(=O)CCC(F)(F)F)cc2CC(=O)N([C@@H](C)CO)C[C@@H]1C	3.2	-2.5	0.9	0.1	0.4	-3.0
CCc1nc(C)cn1S(=O)(=O)c1ccc(Br)cc1	-23.8	-3.6	16.0	1.3	6.3	-12.0
CN(CC(=O)N1CCCc2c1c(=O)oc1ccc(O)cc21)Cc1ccccc1	24.4*	-6.9	-25.7	0.9	14.9	3.3
OCCC1CN(CC#Cc2ccccc2)CCN1C1CCCC1 (stereo not drawn)	4.5	-6.3	-0.7	0.2	3.5	-16.9
O=C(NCCCN1CCOCC1)c1ccc2c(c1)N(Cc1cccc(Cl)c1)C(=O)CS2	65.5*	-10.9	-31.8	2.1	-0.8	-21.2
Nc1nc2ccccc2n1S(=O)(=O)c1ccc([N+](=O)[O-])cc1	30.5	-10.6	-30.7	0.8	10.3	-4.2
COc1ccc(C2=NS(=O)(=O)N(C)C(C(=O)N3CCc4ccccc4C3)=C2)cc1OC	25.3*	-0.6	-18.7	7.6	13.6	11.0
COC(=O)C1=C(C)N(Cc2ccccc2)C(=NCCN2CCOCC2)N[C@H]1CCc1ccccc1	-7.3	-11.6	8.8	0.9	14.3	-15.2
O=C1c2ccccc2C(=O)N1CCSC(=S)N1CCOCC1	-13.2	-4.3	5.3	0.4	7.5	-16.4
CC1CCN(C(C)C(=O)Nc2ccc(S(=O)(=O)N3CCCC3)cc2)CC1 (stereo not drawn)	100.6*	-8.6	-30.4	-0.2	-16.4	0.6
Cc1cccc2cc3c(N)c(C(=O)Nc4ccc(N5CCOCC5)cc4)sc3nc12	14.5	1.2	-11.6	5.6	4.7	-7.0
Cn1nc(C#N)c(=O)[nH]c1=O	-17.0	-2.6	4.6	1.0	13.7	-17.1
CN(C)C(C)(C)C#CCC(c1ccccc1)c1ccccc1	86.8*	-7.1	-25.2	1.7	4.8	-4.0
Cc1nn(C)c(C)c1N1C(=O)c2cccc3c(N)ccc(c23)C1=O	35.1*	90.0*	-21.6	63.0*	-9.9	30.8*
COC(=O)C1=C(N)Oc2cc(C)n(Cc3cccnc3)c(=O)c2C1c1ccccc1OC (stereo not drawn)	1.5	-4.1	-0.3	-0.3	-7.1	25.5*
CCCCN1C(=N)N([C@@H](CCC)CN2CCC[C@H]2CN2C(N)=NC[C@@H]2Cc2ccccc2)C[C@H]1Cc1ccccc1	36.4*	-13.3	-35.0	-0.2	16.8	-15.1
CN(Cc1ccc(Cl)s1)C(=O)CSc1nnc(C2CC2)n1C1CC1	6.5	-2.3	0.0	0.1	2.9	-8.6
CCOC(=O)c1sc(NC(=O)C2CCC2)cc1C	2.5	-7.0	5.4	-0.5	-9.5	26.4*
CCCNC(=O)C1(C)CCN(C(=O)c2cc(F)cc(F)c2)C1 (stereo not drawn)	-3.2	-2.5	1.1	-0.1	2.3	13.4
CCOc1ccc(-c2c(C(=O)N/N=C(\C)c3cccs3)nnn2-c2nonc2N)cc1	-5.9	6.7	7.3	1.9	13.2	-19.3
C=C(C)CSc1nc2sc3c(c2c(=O)n1-c1ccccc1)CCN(C)C3	36.0*	-10.9	-24.4	0.5	15.3	-7.0
SMILES	CHRM1 antagonist	M1 ag	M1 PAM	CHO-K1 Ca ag	CHO-K1 Ca PAM	CHO-K1 Ca antag
CCCCN(C)C(=O)CNC(=O)c1nn(-c2ccc(OC)cc2OC)c(=O)c2ccccc12	-9.2	-2.9	11.7	-0.3	-0.8	-14.6
Cc1cccc(N2CCN(C(=O)CCCCCn3c(=S)[nH]c4ccc(N5CCOCC5)cc4c3=O)CC2)c1C	-2.2	-5.8	2.1	1.0	14.8	-13.3
CCOC(=O)c1[nH]ncc1CN1CCCC(C(=O)c2ccc(C(C)(C)C)cc2)C1 (stereo not drawn)	37.9*	-6.1	-9.7	0.8	-7.4	-5.5
Cc1nn(CC(=O)Nc2ccc3c(c2)nc(CCN2CCCCC2)n3C)c(=O)c2ccccc12	40.4*	-6.8	-21.4	0.3	15.3	-5.3
CC(=O)Nc1ccc(CN2CCN(C3CCCCC3)C(CCO)C2)cc1 (stereo not drawn)	23.9*	-6.5	-11.5	-0.1	-1.3	-4.2
CCN1C(=O)CSc2ccc(C(=O)NCCCN3CCOCC3)cc21	-5.8	-13.8	4.6	0.4	7.8	-12.5
CN(C(=O)c1cc(S(=O)(=O)N2CCc3ccccc32)cn1C)C1CCCCC1	-1.2	6.5	11.7	4.8	17.1	-4.2
COc1ccc(CCn2nnnc2C(CC(C)C)N2CCN(c3ncccn3)CC2)cc1OC (stereo not drawn)	22.8	-2.7	-6.6	-0.6	-11.7	36.8*
O=C1CCCN2N=C(SCC(=O)Nc3ccc(Cl)cc3)SC2=N1	-3.6	-1.1	0.2	12.9	6.1	-3.6
NC(=O)C1CCN(c2ccc(S(=O)(=O)N3CCC(Cc4ccccc4)CC3)cn2)CC1	-4.5	-0.9	7.3	19.3*	7.9	4.8
COc1cc(CN2CC(=O)N(c3ccccc3Cl)C2=S)cc(OC)c1OC	34.1*	1.8	-17.0	19.0*	-3.3	12.5
CCOC(=O)C1=C(COC(=O)COc2ccc(C(=O)CC)cc2)NC(=O)NC1C (stereo not drawn)	12.7	4.4	-8.5	16.6*	-11.3	11.7
Cc1ccc(C(=O)N/C(=C\c2cccnc2)C(=O)N2CCCC2)cc1	-8.5	-0.2	13.3	0.3	4.8	-6.9
COc1ccc(-c2ccc(C(=O)NCc3ccc(F)c(F)c3)c3occc23)c(C)c1	3.1	-5.0	-4.4	3.1	14.9	-11.2
CCOC(=O)c1ccc(NC(=O)CSc2nc3cccnc3n2C)cc1	19.1	0.5	-8.1	1.3	-7.6	34.1*
CC(CCc1ccccc1)NC(=O)COC(=O)c1ccccc1O (stereo not drawn)	-10.6	2.1	4.2	15.8*	14.9	-8.6
Cc1ccc2c(CC(=O)NNC(=O)c3ccccc3O)coc2c1	7.9	5.1	7.6	0.1	-8.5	10.4
S=C(NCCCc1ccccc1)Nc1ccccc1Cl	6.6	-1.2	-13.6	15.3*	-8.4	19.8

Screening data as filed in PubChem BioAssay.
